A selection: hits, their analogues and other compounds. The true share with any hit is near 1.2%.
SARS 3CLpro inh = SARS-CoV 3CLpro protease inhibition; P0C6X7; recombinant SARS-CoV 3CLpro, quenched FRET peptide cleavage; inhibition, % at 6 µM; 290,000 compounds, 0.14% hits; AID 1706; in the data active means inhibition above about 12%
PriA SSB inh = K. pneumoniae PriA-SSBct interaction inhibition | AlphaScreen SSBct-PriA binding, biotinylated peptide | inhibition, % at 33 µM | 430,000 compounds, 0.6% hits; in the data active means inhibition mostly above about 37%, no sharp cut-off; inactive means mostly below about 20%;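 further: plate controls were negative control peptide for no effect and reference peptide for full effect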
PrP UTR inh = inhibition of PrP 5' UTR reporter expression; cell-based PrP 5' UTR mRNA reporter, plate reader; inhibition, % (concentration not given with the values); AID 488862; 340,000 compounds, 0.35% hits; in the data active means inhibition above about 52%; further: 0 = median of the neutral control wells
BJeLR lethal = kills HRASV12-expressing BJeLR cells | BJeLR (HRASV12) viability, CellTiter-Glo ATP luminescence, 48 h | inhibition, % (test concentration not listed) | 300,000 compounds, 0.17% hits | AID 1554; in the data active means inhibition above about 50%
PrPC surface inh = inhibitors of human cell surface prion protein PrPC; P04156; TR-FRET read-out; inhibition, % at 13.8 µM; 370,000 compounds, 0.43% hits; AID 720596; in the data active means inhibition above about 24%; further: 0% = median of the test wells and 100% = reference compound wells
PrPC TRFRET cf = confirmation of inhibitors of cell surface human prion protein; shares compounds with PrPC surface inh; cell surface PrPC level, TR-FRET; inhibition, % at 13.8 µM; 1,500 compounds, 65% hits; AID 743200; in the data active means inhibition above about 25%
LD9 tox = LD9 cell cytotoxicity, PrPc inhibitor counter-screen; LD9 cells cytotoxicity, luminescence viability; 1,500 compounds, 29% hits; shares compounds with PrPC surface inh; inhibition, % at 13.8 µM; AID 743201; in the data active means inhibition above about 9.5%
Starred values were filed as active, the others as inactive; x = no result given; ! = a repeat was not active.

SMILES	SARS 3CLpro inh	PriA SSB inh	PrP UTR inh	BJeLR lethal	PrPC surface inh	PrPC TRFRET cf	LD9 tox
CCCCOc1ccc(Br)cc1CSC(=N)N	2	-93	-17	8	25*	4	21*
CCOc1ccc(N2C(=O)CC(Sc3nc(-c4cccs4)cc(C(F)(F)F)c3C#N)C2=O)cc1 (stereo not given)	6	-5	-9	-5	25*	11	-4
COc1ccc([N+](=O)[O-])c(S(=O)(=O)c2ccc(Cl)cc2)n1	2	-9	-25	5	0	x	x
COc1ccc(N2CCN(c3oc(COc4ccccc4)nc3C#N)CC2)cc1	-2	-20	-14	x	2	x	x
Cc1cc(C)cc(NC(=O)[C@H](C)Oc2cccc(Br)c2)c1	x	-4	x	x	x	x	x
COc1cc(OC)c(OC)cc1/C=C/c1cc(C(=O)O)c2ccccc2n1	-1	-7	-34	-5	-13	x	x
O=C(Nc1nc(-c2ccccn2)cs1)c1ccc(F)c(S(=O)(=O)N2CCOCC2)c1	x	45*	42	x	27*	33*	18*
COc1ccc(C(C(=O)NC2CCCC2)N(C(=O)c2snc(-c3ccc(F)cc3)c2N)c2ccc(OC)cc2)cc1 (stereo not given)	2	2	-32	4	46*	60*	0
O=C(CSc1nnc2n1CCN2c1ccc(F)cc1)Nc1nccs1	x	3	x	x	x	x	x
COc1ccc(NC(=S)Nc2ncccc2C)cc1OC	1	-3	-29	-8	-7	x	x
CC(C)(C)OC(=O)NCCCCCc1cn([C@@H](CO)C(=O)NCCCCCCCCCCC(=O)N2CCN(C(=O)OC(C)(C)C)CC2)nn1	x	-1	-46	x	53*	34*	36*
Cn1c(N2CCC(C(N)=O)CC2)nc2c1c(=O)n(Cc1cccc(Br)c1)c(=O)n2C	5	-10	-8	0	42*	59*	-5
O=C(c1cc(C2CC2)nc2ccc(Br)cc12)N1N=C(C(F)F)CC1(O)C(F)F (stereo not given)	4	-3	-21	1	31*	21	1
CN(C(=O)c1ccc([N+](=O)[O-])cc1)C1(C)CCS(=O)(=O)C1 (stereo not given)	x	21	x	x	x	x	x
Cc1cc(C)nc(SCC(=O)Nc2ccnc3ccccc23)n1	-3	-1	-43	22	46*	43*	16*
Cc1c(Br)c(=O)oc2cc(OCC(=O)N3C[C@H]4C[C@@H](C3)c3cccc(=O)n3C4)ccc12	-5	x	-5	-2	38*	55*	-3
O=C(COc1nsnc1N1CCOCC1)Nc1ccc(Cl)cc1	-6	3	-27	-2	26*	8	-3
CCn1nnc2c(SC)ncnc21	x	-9	x	x	x	x	x
CS(=O)(=O)c1nc2ccccc2n1CC(=O)N1CCCC1	x	-9	x	x	x	x	x
O=C(Cn1cnc2c(cnn2C2CCS(=O)(=O)C2)c1=O)Nc1cccc(C(F)(F)F)c1 (stereo not given)	x	1	x	x	x	x	x
O=C(N/N=C/c1ccc(O)cc1O)c1ccc(NC(=O)C2CCCCC2)cc1	-8	x	-8	13	34*	37*	-5
FC(F)(F)c1ccc2nc(CNc3nc(N4CCOCC4)nc4c3ncn4-c3ccsc3)[nH]c2c1	x	x	x	x	41*	37*	17*
Cc1csc(=Nc2ccc(Cl)cc2)n1N1CCOCC1	x	10	x	x	x	x	x
CC(=O)Nc1ccc(NC(=O)c2c(F)c(F)c(F)c(F)c2F)cc1	x	-8	x	x	x	x	x
COc1cc(NCCCCC(C)N)c2nccc(C)c2c1 (stereo not given)	x	x	x	x	-36	x	x
SMILES	SARS 3CLpro inh	PriA SSB inh	PrP UTR inh	BJeLR lethal	PrPC surface inh	PrPC TRFRET cf	LD9 tox
O=[N+]([O-])c1nn(-c2ccc3c(c2)OCCO3)n(O)c1=NC1CCCCC1	7	13	-40	6	-14	x	x
CCCN1CCCc2cc(CCNC(=O)C(=O)Nc3cc(C)ccc3C)ccc21	x	29	x	x	x	x	x
Cc1cc2ccccc2n1CCNC(=O)C(C)Oc1ccccc1 (stereo not given)	2	35	-1	10	41*	30*	-4
CCc1ccccc1Nc1nn2c(=O)c3ccc(C(=O)NCc4ccccn4)cc3nc2s1	0	-8	-3	-12	38*	25*	-7
COc1ccc(-n2ncc3c(N4CCC(C(N)=O)CC4)ncnc32)cc1	1	-8	-44	0	36*	29*	-4
c1ccc(CN2CCN(C3=Nc4cccc5cccc3c45)CC2)cc1	-3	15	-37	3	-3	x	x
CCCCCCCCCCCCCCCC[N+](C)(C)CC	x	-27	-20	-5	26*	36*	14*
COC(=O)CSc1nc(COc2ccccc2)nc2ccccc12	-1	-5	-8	-6	49*	66*	-6
COc1cccc(-c2cn3c(C(=O)Nc4ccncc4)csc3n2)c1	x	7	x	x	x	x	x
O=C(CSc1ccc2ccccc2c1Br)Nc1cccc(S(=O)(=O)NC2=NCCCCC2)c1	5	5	-35	3	39*	48*	0
CC[C@@H](C)[C@H](CNC)NC[C@@H](Cc1cccc2ccccc12)NCCc1cccc(C(F)(F)F)c1	5	-14	-1	13	-8	x	x
Clc1cccc(Nc2ncnc3ccc(Br)cc23)c1	1	-35	0	-7	63*	76*	2
Cn1c(=O)cc(OCCCC(=O)Nc2cc(-c3cn[nH]c3)ccn2)c2ccccc21	x	x	x	x	35*	41*	24*
CCN(CC)c1ccc(/C=N/NC(=O)c2ccncc2)c(O)c1	x	30	x	x	x	x	x
Cc1ccccc1C(=O)NCCn1ncc2c(=O)n(Cc3ccc(Cl)cc3)cnc21	x	-22	x	x	x	x	x
COc1ccc(S(=O)(=O)N2CCN(C(c3ccccc3)c3ccccc3)CC2)c(C)c1C	x	-8	x	x	x	x	x
CCOC(CCn1ccc(O)c(Cc2ccc(Cl)cc2)c1=O)OCC	0	-3	5	1	35*	11	-1
O=C(CCc1csc2nc(-c3ccccc3)cn12)NCc1c(F)cccc1F	x	8	x	x	x	x	x
CCOc1ccc(-c2cc(C(=O)NCCCn3ccnc3)c3ccccc3n2)cc1	-2	5	-10	2	-6	x	x
CC(C)=CCC[C@@]1(C(=O)O)[C@H]2CC=C(CO)[C@@H]1CC/C(C)=C/CC/C(C)=C/C2	x	x	x	x	24*	27*	12*
O=C(Nc1ccc(Br)cc1)Nc1ccccc1F	0	-22	-100	3	23	x	x
CCN1C(=O)C2(C(C(=O)c3cc4ccccc4o3)=C(O)C(=O)N2CCCN2CCOCC2)c2ccccc21 (stereo not given)	0	-3	-16	-6	72*	99*	-8
O=C(NCCn1ccnc1C1CC1)Nc1cccs1	x	6	x	x	x	x	x
C1=C(CCNc2ncnc3c2[nH]c2ccccc23)CCCC1	1	26	-41	x	40*	40*	22*
O=C(Nc1nccs1)c1ccc(N2CCOCC2)c([N+](=O)[O-])c1	0	18	-60	-3	-21	x	x
O=C1OCCC1Sc1ncnc2sccc12 (stereo not given)	-2	-8	-17	-3	31*	32*	3

From PubChem BioAssay
